# For some of these results: Potency and affinity values are given separately.
# Assays:
# Set-up in all cases: scale not given: direction of the effect not stated beside the values
# [1] = biological target: Protein translocase subunit SecA (Escherichia coli (strain K12)) (UniProt P10408); assay: Assay to Identify E. coli SecA ATPase Inhibitors; assay type: functional; conditions: 30 µM
# [2] = biological target: T1, Ubiquitin-activating enzyme e1, putative (Leishmania donovani (strain BPK282A1)) (UniProt E9BSI1); assay: Leishmania donovani Ubiquitin Activating Enzyme (LdE1); assay type: functional; conditions: 30 µM
# T1 sequence (whole entry): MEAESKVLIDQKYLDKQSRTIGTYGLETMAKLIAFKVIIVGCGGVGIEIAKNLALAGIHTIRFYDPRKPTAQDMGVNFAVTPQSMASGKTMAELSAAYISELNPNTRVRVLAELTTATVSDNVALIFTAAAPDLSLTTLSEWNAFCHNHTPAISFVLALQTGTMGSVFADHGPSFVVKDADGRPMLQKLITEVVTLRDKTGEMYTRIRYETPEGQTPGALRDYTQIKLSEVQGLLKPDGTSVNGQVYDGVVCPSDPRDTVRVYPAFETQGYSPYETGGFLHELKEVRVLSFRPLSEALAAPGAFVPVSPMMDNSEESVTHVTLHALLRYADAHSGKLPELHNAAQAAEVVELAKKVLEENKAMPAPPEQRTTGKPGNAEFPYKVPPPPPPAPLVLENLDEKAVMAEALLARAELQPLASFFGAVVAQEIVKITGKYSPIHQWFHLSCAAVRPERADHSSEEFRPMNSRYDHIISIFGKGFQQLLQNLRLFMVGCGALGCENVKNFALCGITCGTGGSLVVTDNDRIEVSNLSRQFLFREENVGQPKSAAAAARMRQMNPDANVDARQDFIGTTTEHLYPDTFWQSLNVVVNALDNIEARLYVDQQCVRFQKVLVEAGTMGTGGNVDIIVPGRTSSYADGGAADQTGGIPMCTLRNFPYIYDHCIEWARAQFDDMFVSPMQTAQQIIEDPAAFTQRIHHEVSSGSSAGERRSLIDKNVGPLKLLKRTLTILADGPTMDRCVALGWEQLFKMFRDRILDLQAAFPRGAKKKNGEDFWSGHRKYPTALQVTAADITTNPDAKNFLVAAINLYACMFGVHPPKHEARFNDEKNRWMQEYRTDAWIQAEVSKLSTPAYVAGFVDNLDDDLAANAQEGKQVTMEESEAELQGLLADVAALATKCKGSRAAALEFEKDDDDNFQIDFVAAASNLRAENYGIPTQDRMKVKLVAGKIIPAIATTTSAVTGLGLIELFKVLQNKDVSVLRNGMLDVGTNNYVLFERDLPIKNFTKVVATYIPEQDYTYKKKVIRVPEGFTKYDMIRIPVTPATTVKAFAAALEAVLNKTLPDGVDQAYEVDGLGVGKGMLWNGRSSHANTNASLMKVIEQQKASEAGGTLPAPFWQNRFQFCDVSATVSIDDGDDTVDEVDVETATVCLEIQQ
# [3] = biological target: AMP-activated protein kinase, AMPK (Homo sapiens) (UniProt P54646+O43741+P54619+Q9UGJ0+Q9Y478+Q13131+Q9UGI9); assay: AMP-dependent Kinase enzyme assay. An in vitro enzyme assay that detects ADP turnover that is directly proportional to AMPK activity. This uses naive AMPK that is activated during the assay with MK-8722; assay type: functional; conditions: 30 µM
# [4] = biological target: Sialic acid-binding Ig-like lectin 9 (Homo sapiens) (UniProt Q9Y336); assay: Hs-Siglec9 ALPHAscreen SOP 20170721; conditions: 10 µM
# Chain of Sialic acid-binding Ig-like lectin 9 (Homo sapiens) (Q9Y336 whole entry): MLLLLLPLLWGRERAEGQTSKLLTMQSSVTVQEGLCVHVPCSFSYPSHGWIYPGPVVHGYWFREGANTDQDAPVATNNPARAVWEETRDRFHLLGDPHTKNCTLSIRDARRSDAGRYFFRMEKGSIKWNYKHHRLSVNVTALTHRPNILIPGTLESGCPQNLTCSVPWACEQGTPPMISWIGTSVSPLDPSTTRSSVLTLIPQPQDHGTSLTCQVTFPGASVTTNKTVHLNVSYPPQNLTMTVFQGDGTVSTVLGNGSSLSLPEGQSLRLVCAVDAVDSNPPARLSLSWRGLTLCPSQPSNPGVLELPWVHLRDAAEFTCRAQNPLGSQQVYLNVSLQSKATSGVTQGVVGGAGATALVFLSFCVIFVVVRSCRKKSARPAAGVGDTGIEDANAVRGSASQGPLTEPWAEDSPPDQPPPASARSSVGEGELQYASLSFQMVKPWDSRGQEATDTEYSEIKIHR
# Trypanosoma cruzi = assay: Trypanosoma cruzi phosphomannomutase and mannose-1-phosphate guanylyltransferase assay; assay type: functional; conditions: 10 µM
# [5] = biological target: T2, Arginase-2, mitochondrial (Homo sapiens) (UniProt P78540); assay: in vitro enzyme assay to detect the production of urea directly proportional to the activity of Arginase II; assay type: functional; conditions: 33.3 µM; further: in the data most compounds retested in dose-response had high values
# T2 sequence (whole entry): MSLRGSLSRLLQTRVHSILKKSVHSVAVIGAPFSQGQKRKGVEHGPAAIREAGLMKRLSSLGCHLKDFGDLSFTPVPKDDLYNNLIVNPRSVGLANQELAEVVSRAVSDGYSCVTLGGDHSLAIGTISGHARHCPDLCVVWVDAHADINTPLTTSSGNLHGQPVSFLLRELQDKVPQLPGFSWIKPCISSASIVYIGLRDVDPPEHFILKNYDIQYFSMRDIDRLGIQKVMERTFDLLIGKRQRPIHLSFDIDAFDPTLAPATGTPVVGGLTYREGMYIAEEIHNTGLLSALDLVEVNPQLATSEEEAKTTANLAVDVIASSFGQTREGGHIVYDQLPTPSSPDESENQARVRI
# [6] = biological target: T3, Proteasome subunit beta (Trypanosoma cruzi) (UniProt O96673); assay: Trypanosoma cruzi proteasome chymotrypsin-like activity (TcProtChymo) assay.; further: in the data most compounds retested in dose-response had high values; assay type: functional; conditions: 9.37 µM
# T3 sequence (whole entry): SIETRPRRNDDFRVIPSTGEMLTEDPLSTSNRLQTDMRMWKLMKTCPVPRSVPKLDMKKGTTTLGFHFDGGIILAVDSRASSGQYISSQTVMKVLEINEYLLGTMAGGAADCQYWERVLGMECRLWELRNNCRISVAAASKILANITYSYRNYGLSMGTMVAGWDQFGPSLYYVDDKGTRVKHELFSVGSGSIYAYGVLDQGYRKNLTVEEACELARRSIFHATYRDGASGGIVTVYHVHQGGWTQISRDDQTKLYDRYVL
# Homo sapiens = organism: Homo sapiens; assay: To identify inhibition of the IFN signalling (Jak-Stat) pathway via expression of an eGFP reporter gene under the control of an IFN-stimulated response element (ISRE) containing MxA promoter.; assay type: functional; conditions: 30 µM
# [7] = biological target: T4, Tyrosyl-tRNA synthetase, putative (Trypanosoma cruzi (strain CL Brener)) (UniProt Q4DSP6); assay: Trypanosoma cruzi tyrosyl tRNA synthetase (TcYRS) _High Tyrosine SOP; assay type: functional; conditions: 30 µM; further: in the data most compounds retested in dose-response had high values
# T4 sequence (whole entry): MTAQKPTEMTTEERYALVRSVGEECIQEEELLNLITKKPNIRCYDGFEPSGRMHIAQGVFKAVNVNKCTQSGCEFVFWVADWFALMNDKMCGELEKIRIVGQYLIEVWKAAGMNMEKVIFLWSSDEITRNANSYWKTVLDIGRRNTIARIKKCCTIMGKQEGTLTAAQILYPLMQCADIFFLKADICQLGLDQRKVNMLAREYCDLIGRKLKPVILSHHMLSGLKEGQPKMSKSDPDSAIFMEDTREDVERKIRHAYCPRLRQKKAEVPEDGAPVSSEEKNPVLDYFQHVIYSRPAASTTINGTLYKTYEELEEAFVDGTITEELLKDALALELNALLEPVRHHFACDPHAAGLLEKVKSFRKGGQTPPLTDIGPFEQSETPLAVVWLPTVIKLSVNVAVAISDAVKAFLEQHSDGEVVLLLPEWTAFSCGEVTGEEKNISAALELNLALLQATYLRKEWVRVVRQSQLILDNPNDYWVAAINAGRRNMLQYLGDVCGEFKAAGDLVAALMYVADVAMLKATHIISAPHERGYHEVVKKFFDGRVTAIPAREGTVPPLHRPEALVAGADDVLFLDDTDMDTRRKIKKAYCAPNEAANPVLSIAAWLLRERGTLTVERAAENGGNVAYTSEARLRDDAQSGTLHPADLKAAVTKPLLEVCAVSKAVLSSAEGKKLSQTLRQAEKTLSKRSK
# [8] = biological target: T4, Tyrosyl-tRNA synthetase, putative (Trypanosoma cruzi (strain CL Brener)); assay: Trypanosoma cruzi tyrosyl tRNA synthetase (TcYRS) SOP; assay type: functional; conditions: 30 µM
# [9] = biological target: Chromo domain-containing protein 1 (Saccharomyces cerevisiae (strain ATCC 204508 / S288c) (Baker's yeast)) (UniProt P32657); assay: ScCHD-1 Enzyme Inhibition Assay; assay type: functional; conditions: 30 µM; further: in the data most compounds retested in dose-response had high values
# Chain of Chromo domain-containing protein 1 (Saccharomyces cerevisiae (strain ATCC 204508 / S288c) (Baker's yeast)) (P32657 whole entry, the tested form may be a part): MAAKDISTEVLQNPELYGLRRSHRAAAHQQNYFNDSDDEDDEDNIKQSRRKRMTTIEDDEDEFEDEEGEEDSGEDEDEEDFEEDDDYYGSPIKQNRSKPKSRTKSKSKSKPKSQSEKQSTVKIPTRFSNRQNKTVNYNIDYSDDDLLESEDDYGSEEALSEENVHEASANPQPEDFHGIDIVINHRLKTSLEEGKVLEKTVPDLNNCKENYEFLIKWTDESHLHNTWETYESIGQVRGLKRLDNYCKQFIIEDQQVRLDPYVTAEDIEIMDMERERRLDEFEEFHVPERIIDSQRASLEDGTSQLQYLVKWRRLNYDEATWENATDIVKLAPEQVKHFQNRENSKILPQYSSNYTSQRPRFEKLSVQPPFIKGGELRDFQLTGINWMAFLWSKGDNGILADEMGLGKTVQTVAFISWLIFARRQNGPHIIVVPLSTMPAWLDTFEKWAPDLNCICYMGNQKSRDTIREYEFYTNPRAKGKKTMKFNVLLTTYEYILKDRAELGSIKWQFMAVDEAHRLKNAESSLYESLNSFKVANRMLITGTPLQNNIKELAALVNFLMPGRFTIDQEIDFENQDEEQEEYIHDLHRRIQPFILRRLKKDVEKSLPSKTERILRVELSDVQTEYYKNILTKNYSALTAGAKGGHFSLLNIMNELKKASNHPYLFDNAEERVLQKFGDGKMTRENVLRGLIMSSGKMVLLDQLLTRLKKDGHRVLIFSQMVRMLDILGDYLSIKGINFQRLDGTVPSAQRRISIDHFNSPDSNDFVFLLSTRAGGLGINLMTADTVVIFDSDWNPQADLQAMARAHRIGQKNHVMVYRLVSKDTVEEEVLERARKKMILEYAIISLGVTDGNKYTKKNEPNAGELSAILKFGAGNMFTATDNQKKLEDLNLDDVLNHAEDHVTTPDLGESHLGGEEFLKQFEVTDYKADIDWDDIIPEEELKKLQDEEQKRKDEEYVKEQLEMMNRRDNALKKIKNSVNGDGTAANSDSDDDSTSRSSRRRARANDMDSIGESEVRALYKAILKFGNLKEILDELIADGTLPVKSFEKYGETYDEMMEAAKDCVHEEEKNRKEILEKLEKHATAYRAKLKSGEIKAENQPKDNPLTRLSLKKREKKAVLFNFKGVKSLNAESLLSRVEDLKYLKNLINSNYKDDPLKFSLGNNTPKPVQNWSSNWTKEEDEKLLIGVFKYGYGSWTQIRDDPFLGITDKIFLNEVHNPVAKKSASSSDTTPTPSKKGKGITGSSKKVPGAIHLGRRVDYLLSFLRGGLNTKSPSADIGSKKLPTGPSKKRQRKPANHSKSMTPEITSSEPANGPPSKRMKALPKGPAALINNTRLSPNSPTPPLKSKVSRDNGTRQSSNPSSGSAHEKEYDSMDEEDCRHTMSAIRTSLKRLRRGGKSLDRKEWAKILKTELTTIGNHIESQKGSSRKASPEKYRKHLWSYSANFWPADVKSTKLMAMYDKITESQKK
# Chain of Protein translocase subunit SecA (Escherichia coli (strain K12)) (P10408 whole entry): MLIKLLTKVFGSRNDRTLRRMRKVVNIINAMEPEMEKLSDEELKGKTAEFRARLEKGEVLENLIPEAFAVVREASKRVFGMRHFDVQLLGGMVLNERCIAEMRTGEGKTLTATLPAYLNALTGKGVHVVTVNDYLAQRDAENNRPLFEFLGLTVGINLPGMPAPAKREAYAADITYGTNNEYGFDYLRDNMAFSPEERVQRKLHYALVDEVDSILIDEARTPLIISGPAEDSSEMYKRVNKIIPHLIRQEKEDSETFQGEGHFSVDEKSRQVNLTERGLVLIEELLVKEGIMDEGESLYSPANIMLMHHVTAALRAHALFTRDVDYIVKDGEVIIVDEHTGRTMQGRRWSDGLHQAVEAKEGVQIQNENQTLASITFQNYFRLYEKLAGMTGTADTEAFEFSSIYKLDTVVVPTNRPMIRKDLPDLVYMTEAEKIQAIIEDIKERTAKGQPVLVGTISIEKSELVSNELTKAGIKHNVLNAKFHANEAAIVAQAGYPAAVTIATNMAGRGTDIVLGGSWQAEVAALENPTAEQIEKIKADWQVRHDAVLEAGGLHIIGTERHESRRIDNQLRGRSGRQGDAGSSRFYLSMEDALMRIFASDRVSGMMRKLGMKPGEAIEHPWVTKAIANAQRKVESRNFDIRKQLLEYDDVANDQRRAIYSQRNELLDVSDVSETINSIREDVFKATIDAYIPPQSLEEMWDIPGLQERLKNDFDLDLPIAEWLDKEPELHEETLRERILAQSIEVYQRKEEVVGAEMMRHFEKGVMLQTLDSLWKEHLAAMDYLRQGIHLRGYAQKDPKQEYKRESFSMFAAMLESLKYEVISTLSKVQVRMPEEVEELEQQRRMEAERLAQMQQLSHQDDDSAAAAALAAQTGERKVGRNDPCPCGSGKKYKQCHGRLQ
Structure (SMILES),Percent Effect [1],Percent Effect [2],Percent Effect [3],Percent Effect [4],Percent Effect (Trypanosoma cruzi),Percent Effect [5],Percent Effect [6],Percent Effect (Homo sapiens),Percent Effect [7],Percent Effect [8],Percent Effect [9]
Cn1ncc2c1C(COCC1CC1)CN(Cc1nccs1)C2 (configuration not stated),-1.87%,15.6%,-6.52%,0.425%,1.87%,5.81%,1.92%,28.4%,8.47%,14.1%,-10.6%
COCC1COCCC12CCN(C(=O)CCOc1ccccc1)CC2 (configuration not stated),-3.35%,2.7%,0.684%,-3.94%,8.2%,-2.5%,6%,-0.428%,8.91%,6.1%,1.14%
O=C(C1CCOCC1)N1C[C@@H]2[C@@H](C1)OCC(=O)N2Cc1ccncc1,-1.9%,-2.74%,-1.14%,7.63%,1.19%,-0.399%,4.2%,2.13%,2.08%,-6.17%,-1.66%
COc1c(C2CCCN2C(=O)c2cccc(C(N)=O)c2)c(C)nn1C (configuration not stated),-6.26%,10.4%,7.89%,-11.9%,-5.19%,-2.32%,3.96%,17.6%,0%,2.35%,-17.8%
COCCCN(C)Cc1nc2c(cnn2C)c(=O)[nH]1,-5.54%,21.1%,-0.426%,-2.13%,7.75%,3.96%,18.4%,-3.84%,2.46%,25.9%,-9.74%
Cc1cc(C)n(CCCNC(=O)[C@@H](C)NC(=O)OC(C)(C)C)n1,-6.34%,7.89%,8.18%,0.0654%,7.5%,-4.73%,13.3%,5.91%,3.19%,10.4%,-1.9%
Cc1nn(C)c2c(NCCCn3cccn3)ncnc12,-1.47%,9.33%,2.34%,-1.8%,3.34%,-3.35%,21.6%,-12.4%,2.12%,15.4%,-7.78%
Cc1ccc(CC(=O)N2Cc3nccn3CC(CN(C)C)C2)cc1 (configuration not stated),2.93%,11%,-4.31%,9.23%,0.198%,5.59%,15.3%,20.1%,8.33%,16.1%,-2.84%
CN(C)Cc1cc(=O)n2c(n1)CN(C(=O)Cc1ccsc1)CCC2,0.204%,2.6%,0.0483%,-0.795%,0.492%,1.38%,6.49%,-22.4%,1.07%,1.24%,-2.76%
COc1ccc(CNC(=O)NC(C)Cn2cccn2)cc1O (configuration not stated),-1.61%,5.2%,-4.12%,3.12%,2.64%,-1.47%,3.15%,25.9%,3.81%,11.8%,-15.6%
FC(F)(F)Cn1ccnc1CN1CCOC(Cn2cccn2)C1 (configuration not stated),-5.79%,6.33%,6.8%,1.11%,-2.36%,-1.5%,1.54%,13.3%,1.04%,15.2%,-6.67%
COCCC(=O)N1CC[C@@H](N(C)C)[C@@H]1Cc1ccccc1,-3.9%,5.33%,10.6%,4.93%,-0.394%,-1.17%,5.37%,-2.67%,5.32%,6.41%,-0.866%
Cc1nc(N2CCN(C)CC2)ncc1C(=O)N1CCC(O)(CO)CC1,-6.99%,5.41%,51.9%,4.12%,2.25%,0.744%,0.944%,9.71%,6.45%,13.6%,-3.95%
CC(NC(=O)N1CCCN(Cc2cccs2)CC1)c1cccnc1 (configuration not stated),-0.761%,18.4%,-1.54%,-0.0672%,5.64%,10.3%,8.02%,-11.5%,5.39%,21.9%,-12%
CC(=O)N1CCn2c(C(=O)N(C)C)cnc2C1,-2.73%,5.33%,9.01%,-0.782%,-1.77%,-3.03%,1.32%,5.39%,3.19%,6.41%,-2.05%
CC(NC(=O)CSCC#N)c1ccccc1 (configuration not stated),-1.5%,28.9%,-6.37%,-7.6%,5.51%,0%,15%,5.31%,7.39%,23.5%,-11.2%
Cc1nnc(CN2CCCC(c3cc(C(N)=O)[nH]n3)C2)o1 (configuration not stated),-3.02%,-5.41%,0.969%,11.5%,-1.23%,0%,-2.34%,2.07%,-1.48%,-1.24%,1.61%

# From ChEMBL document CHEMBL3988442, “University of Dundee, Small-Polar-MMV Screening Library” (2021)
